Bioassay records as filed in PubChem.
TbPYK inhibitor: blocks Trypanosoma brucei pyruvate kinase; Potency, µM (highest dose often 76.8 µM), for the others: at the top dose activity, negative = inhibition, actives largely listed as inhibitors; hit rate 0.12% among 410,000; TbPYK enzyme, Kinase-Glo Plus ATP luminescence, 45 min; also: potency is read from the fitted curve at half-maximal effect; nearly all actives have a fitted effect of over 50% in size
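Glycolytic pyruvate kinase of T. brucei was incubated with substrate, test compound and 130 uM ADP for 45 minutes at room temperature. Luminescent Kinase-Glo Plus signal was measured after 10 minutes.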
Sm TGR inh: blocks Schistosoma mansoni thioredoxin glutathione reductase; Q962Y6; purified TGR, DTNB reduction, TNB absorbance 405 nm; Potency, µM (doses to about 114 µM), inactives show at the highest dose activity change, negative = inhibition, actives largely listed as inhibitors; hit rate 3% among 360,000; also: potency is read from the fitted curve at half-maximal effect; nearly all actives have a fitted effect of over 60% in size
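Kinetic colorimetric format: TGR-catalysed, NADPH-driven DTNB reduction monitored via TNB absorbance. Enzyme dispensed at 20 nM; compound exposure 15 min at room temperature before reaction start.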
RE007 growth inh: less growth of the S. pombe RE007 Vpr strain; AID 651644; Potency, µM (top dose mostly 92.2 µM), inactives show top-dose activity change, negative = less growth, actives largely listed as inhibitors; hit rate 0.21% among 360,000; S. pombe RE007 Vpr strain, BacTiter-Glo ATP luminescence, 24 h; active = well fitted falling curve with a large enough effect; inconclusive = small, poorly fitted or top-dose-only effect; inactive = no such curve, though single readings can be large or run the other way; also: potency is read from the fitted curve at half-maximal effect; nearly all actives have a fitted effect of over 50% in size
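Fission yeast RE007 carrying one integrated HIV-1 vpr copy, seeded at OD 0.01 in PMG+AL medium with 23 nL pinned compound. Grown 24 h at 30 degrees; viability read by BacTiter-Glo luminescence after 5 min.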
HCMV inh: human cytomegalovirus inhibition | HFF cells, HCMV-luciferase reporter, 72 h; hits give low values | activity change, negative = inhibition, % at 57.5 µM | hit rate 4.5% among 410,000; in the data active = activity change below about -60%; inconclusive = no clear call, values can overlap the other calls; inactive = above about -39%
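Inhibition of viral replication was scored as loss of reporter luminescence in HFFs infected with HCMV-luciferase (MOI 1 PFU/cell) for 72 h; compounds tested at 2 doses, normalized to buffer and Salinomycin controls.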
FBPA Giardia inh: Giardia lamblia aldolase inhibition. A8B2U2. purified Giardia FBPA. Potency, µM (series often up to 59.6 µM), for inactives: at the top dose activity, negative = inhibition, most hits filed as inhibitors. hit rate 0.71% among 290,000. AID 2451; also: potency is read from the fitted curve at half-maximal effect; nearly all actives have a fitted effect of over 55% in size
Target sequence (A8B2U2 whole entry, looked up): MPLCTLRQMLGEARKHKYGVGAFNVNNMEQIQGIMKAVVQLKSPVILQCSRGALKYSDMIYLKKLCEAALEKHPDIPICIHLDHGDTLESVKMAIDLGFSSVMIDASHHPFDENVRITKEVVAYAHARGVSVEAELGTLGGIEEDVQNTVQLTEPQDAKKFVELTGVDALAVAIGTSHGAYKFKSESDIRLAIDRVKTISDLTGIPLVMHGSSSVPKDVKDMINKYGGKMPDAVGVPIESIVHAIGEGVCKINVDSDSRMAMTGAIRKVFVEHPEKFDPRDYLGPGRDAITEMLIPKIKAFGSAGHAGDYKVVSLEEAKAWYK
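40 nM FBPA preincubated 10 min at RT with compound (up to 57.5 uM final), then substrate plus GAPDH/TPI/NAD/arsenate coupling and diaphorase/resazurin added. Fluorescence read after 20 min at RT, 525/598 nm.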
FMDV antiviral: blocks foot and mouth disease virus; AID 1159524; Potency, µM (titrated, usually from 57.9 µM), inactives show top-dose activity change, negative = inhibition, usual class: inhibitors; FMDV antiviral cell-based qHTS; hit rate 1.2% among 410,000; calls by dose curve; tested in HEK293T cells; also: read-out not given here; potency is read from the fitted curve at half-maximal effect; nearly all actives have a fitted effect of over 45% in size
* marks the source's active call; other numbers are inactive results; ? = inconclusive; . = no result shown; [ ] = remark or other dose. In the library only some 7.7% were active in any assay of this set; here they are far more common. Unless noted, calls follow the shape of the dose curve; as a rule, active = well fitted curve in the direction sought with a large enough effect; inconclusive = small, poorly fitted or top-dose-only effect, or another doubt; inactive = no such curve, though single readings can be large; an effect the other way counts as inactive or inconclusive. % is scaled to controls: 0 for no effect and ±100 for the full control effect.

SMILES	TbPYK inhibitor	Sm TGR inh	RE007 growth inh	HCMV inh	FBPA Giardia inh	FMDV antiviral
O=C(c1ccco1)N1CCN(C2CC(=O)N(c3ccc(F)c(Cl)c3)C2=O)CC1 (stereo not given)	-13%	20µM*	?	-3	-1%	26%
COc1ccc2oc(=O)c(C(=O)Nc3cccc(C(C)=O)c3)cc2c1	1%	-8%	2%	12	6%	45%
CCOC(=O)c1cccc(NC(=O)CC(c2ccc(F)cc2)N2Cc3ccccc3C2=O)c1 (stereo not given)	4%	-4%	.	7	.	-16%
COc1cc(C(=O)NC(=S)Nc2ccc(Cl)c(C(=O)O)c2)cc(OC)c1OC	0%	40µM*	5%	19	0%	2%
O=C(CSc1nnc(NC(=O)C2CC(=O)N(c3ccccc3)C2)s1)NCC1CCCO1 (stereo not given)	-9%	-20%	-1%	2	?	-7%
O=C(c1cc2c(Cl)nc3ccccc3c2s1)N1CCCCC1	2%	0%	.	4	.	56%
CCOc1ccc(CN2CCC(Cc3ccccc3)CC2)cc1	1%	-1%	-22%	20	-16%	-7%
CCCC(=O)OCCNc1cc(SCc2ccco2)c2nonc2c1[N+](=O)[O-]	?	14µM*	0%	16	-26%	0%
CC(=O)Nc1cc(C(=O)N2CCN(c3ccccc3)CC2C)cc2ncn(CCc3ccccn3)c12 (stereo not given)	.	.	.	.	.	0%
NC(=O)C1CCN(c2oc(-c3ccccc3)nc2S(=O)(=O)c2ccc(Br)cc2)CC1	-16%	?	-7%	21	.	-13%
CCCOC(=O)c1ccc(NC(=O)C2C3C=CC(O3)C2C(=O)O)cc1 (stereo not given)	-14%	20µM*	13µM*	17	9%	44%
Cc1nn(C)c(Oc2ccccc2)c1CCNC(=O)CC(C)C	-16%	.	-12%	-2	-1%	-13%
COCCCNC(=O)CCCn1c(=O)c2cccn2c2cccnc21	-2%	6%	.	?	.	-7%
COc1ccc2[nH]c(=O)c(C(c3nnnn3CC3CCCO3)N3CCc4ccccc4C3)cc2c1 (stereo not given)	-5%	?	-8%	12	-29%	21%
CCOc1ccc(NC(=O)CC2C(=O)N(c3ccc(C)cc3)C(=O)N2Cc2ccc(OC)cc2)cc1 (stereo not given)	0%	-4%	.	-7	.	-4%
CCOc1ccc(OCC)c(NC(=O)CN(C)S(=O)(=O)c2ccc3nc(C)sc3c2)c1	-4%	15%	7%	?	-1%	32µM*
O=C(/C=C/c1ccco1)Nc1ccc2c(c1)OCCO2	-2%	20µM*	-14%	-17	-22%	-30%
CCOc1ccc(CC(=O)Nc2cccc(-c3nc4cccnc4s3)c2C)cc1	1%	-1%	.	-34	.	-5%
CC[C@@]1(c2ccccc2)NC(=O)NC1=O	.	.	.	.	0%	.
Cc1ccc(C)c(NC(=O)CSc2nnc(CCCCCNC(=O)OC(C)(C)C)o2)c1	-6%	0%	19%	71	-8%	16µM*
C=CCc1cccc(C=Nc2ccc(Br)cc2)c1O	3%	0%	0%	0	20%	8%
CN1C(=O)C(CC(=O)NCCc2ccccc2)N(NC(=O)c2ccc(Cl)cc2)C1=S (stereo not given)	-3%	13%	17%	-74*	-5%	-10%
COc1ccc(S(=O)(=O)N2CN(Cc3ccco3)c3nc4ccccc4nc32)cc1	-5%	11µM*	7%	.	-17%	3%
COC(=O)/C=C1\OC(C)c2ccccc21 (stereo not given)	.	.	.	84	.	.
COc1cc(C(=O)NCC(c2ccco2)S(=O)(=O)c2cccs2)cc(OC)c1OC (stereo not given)	-3%	8.9µM*	.	11	.	-24%
SMILES	TbPYK inhibitor	Sm TGR inh	RE007 growth inh	HCMV inh	FBPA Giardia inh	FMDV antiviral
CCC1CN(C(=O)C2CCN(S(=O)(=O)c3c(C)noc3/C=C/c3ccccc3F)CC2)c2cc(Cl)ccc2O1 (stereo not given)	3%	1%	.	-2	.	-12%
Cn1c(=O)c2c(ncn2CCO)n(C)c1=O	-7%	14%	11%	6	-1%	-18%
COc1ccc(-c2nc(CSCC(=O)N3CCN(c4ccc(OC)cc4)CC3)c(C)o2)cc1	3%	-24%	.	-29	.	-24%
Cc1ccc(NC(=O)/C=C/c2ccco2)cc1S(=O)(=O)N1CCCCCC1	4%	.	10%	-89*	.	0%
CC(=O)Nc1ccc2c(c1)Cc1cc(N3C(=O)C=CC3=O)ccc1-2	?	.	4.5µM*	-66*	.	-27%
CCn1cc(C(=O)NCc2ccccc2)c(=O)c2cc(S(=O)(=O)N3CCCCCC3)ccc21	0%	1%	.	-37	.	-10%
Cc1cc(NC(=O)c2ccccc2)n(-c2nc3ccccc3[nH]2)n1	4%	-8%	1%	17	-22%	-20%
COc1ccc2oc(=O)c(C(=O)N3CCN(c4ccccc4)CC3)cc2c1	-5%	-5%	9%	-2	-1%	.
CC(=O)Nc1ccc(C(=O)N(C)C(C(=O)Nc2ccc(C)cc2)c2ccccn2)cc1 (stereo not given)	0%	-4%	66%	-63*	0%	-8%
COc1cccc(N2CC(NC(=O)C3CC3)CC2=O)c1 (stereo not given)	-3%	9%	.	-23	.	-22%
CC1C/C(=C/c2ccncc2)C(=O)/C(=C/c2ccncc2)C1 (stereo not given)	-2%	-3%	?	-101*	-3%	10µM*
Cc1sc2ncnc(NCc3ccccc3)c2c1C	2%	12%	17%	?	3%	28µM*
Cc1ccc(NC(=O)CN(C)S(=O)(=O)c2cccc3cccnc23)cc1	-5%	-31%	-2%	?	2%	13%
COc1ccc(-n2c(=S)[nH]c(=O)c3cccnc32)cc1	-14%	18µM*	6%	21	-18%	11%
O=C(CC1SC(=O)N(c2ccccc2)C1=O)Nc1ccc(Br)cc1 (stereo not given)	-4%	3.2µM*	-19%	-4	-10%	-11%
CCN1C(=O)C(O)(CC(=O)/C=C/C=C/c2ccccc2)c2ccccc21 (stereo not given)	-13%	0%	-4%	-4	-2%	-12%
Cc1ccc(C(=O)NC(=S)/C=C2\N(C)c3ccccc3C2(C)C)cc1	0%	7%	-5%	-68*	3%	-27%
O=C1CC(c2ccc(Cl)cc2)Oc2ccc(Cl)cc21 (stereo not given)	16%	.	1%	?	.	-22%
CCN(CC)c1ccc2cc(-c3nc4ccccc4[nH]3)c(=O)oc2c1	-7%	-1%	-5%	.	-21%	4.5µM*
